From PubChem BioAssay
For some assays here: Results with a measured potency or affinity are listed apart. Active and inactive are the calls of the source. Unless noted, how the calls were made is not given here.

Legend:
[1] = antimalarial activity against Dd2 strain (AID 2302;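 active means growth inhibition above 50% at the single 2 µM test dose, taken to imply half-maximal potency below 2 µM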;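 further: 0% = DMSO untreated growth and 100% = chloroquine plus artemisinin killed control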); conditions: P. falciparum Dd2 in RBCs, LDH growth readout, 72 h; at 2 µM; hits give high values
[2] = human hepatoma cell viability loss – ATP luminescence, cytotoxicity control for P. falciparum antimalarial project, primary screen (AID 2303;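 active means inhibition above 50%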;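 further: 0% = DMSO wells and 100% = digitonin-killed cells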); conditions: HepG2 viability, 24-48 h, at 10 µM, hits give high values
[3] = target: L-lactate dehydrogenase (Plasmodium falciparum (isolate CDC / Honduras)) (UniProt Q27743); assay: PfLDH activity inhibition – cell lysate, 3D7 strain, counter-screen for P. falciparum growth inhibition project (AID 2304);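 further: 0% = vehicle and 100% = reference inhibitor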; conditions: P. falciparum 3D7 crude extract, LDH APAD/NBT absorbance; at 2 µM; hits give high values
[4] = inhibition of 3D7 malaria parasite growth – strain 3D7 (AID 2306);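 further: 0% = DMSO wells and 100% = chloroquine plus artemisinin control wells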; conditions: P. falciparum 3D7 erythrocytic growth, LDH absorbance, 72 h; at 2 µM; hits give high values
[5] = target: Calcium-dependent protein kinase 1 (Plasmodium falciparum (isolate 3D7)) (UniProt P62344); assay: PfCDPK1 kinase inhibitors, biochemical, TCAMS library (AID 1159585; cut-off not given, nearly all actives have IC50 up to about 0.98 µM;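 further: inhibitors leave more ATP so luminescence rises with inhibition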); conditions: recombinant PfCDPK1, Kinase-Glo ATP depletion luminescence
[6] = target: Plasmodium falciparum protein kinase 6 (PK6, PF3D7_1337100) (UniProt Q8IDW1); assay: PfPK6 kinase inhibitors, biochemical, TCAMS library (AID 1159586); conditions: recombinant PfPK6, Kinase-Glo ATP depletion luminescence
[7] = target: Protein kinase 7 (PK7), Plasmodium falciparum 3D7 (PF3D7_0213400) (UniProt Q7YTF7); assay: inhibition of Plasmodium PK7 catalytic activity – biochemical, TCAMS antimalarial set, Kinase-Glo luminescence (AID 1159587); conditions: recombinant PfPK7, Kinase-Glo ATP depletion luminescence
[8] = target: Calcium-dependent protein kinase 4 (Plasmodium falciparum (isolate 3D7)) (UniProt Q8IBS5); assay: PfCDPK4 kinase inhibitors, biochemical, TCAMS library (AID 1159588; cut-off not given, nearly all actives have IC50 up to about 0.91 µM); conditions: recombinant PfCDPK4, Kinase-Glo ATP depletion luminescence
Chain of Calcium-dependent protein kinase 4 (Plasmodium falciparum (isolate 3D7)) (Q8IBS5 whole entry, looked up): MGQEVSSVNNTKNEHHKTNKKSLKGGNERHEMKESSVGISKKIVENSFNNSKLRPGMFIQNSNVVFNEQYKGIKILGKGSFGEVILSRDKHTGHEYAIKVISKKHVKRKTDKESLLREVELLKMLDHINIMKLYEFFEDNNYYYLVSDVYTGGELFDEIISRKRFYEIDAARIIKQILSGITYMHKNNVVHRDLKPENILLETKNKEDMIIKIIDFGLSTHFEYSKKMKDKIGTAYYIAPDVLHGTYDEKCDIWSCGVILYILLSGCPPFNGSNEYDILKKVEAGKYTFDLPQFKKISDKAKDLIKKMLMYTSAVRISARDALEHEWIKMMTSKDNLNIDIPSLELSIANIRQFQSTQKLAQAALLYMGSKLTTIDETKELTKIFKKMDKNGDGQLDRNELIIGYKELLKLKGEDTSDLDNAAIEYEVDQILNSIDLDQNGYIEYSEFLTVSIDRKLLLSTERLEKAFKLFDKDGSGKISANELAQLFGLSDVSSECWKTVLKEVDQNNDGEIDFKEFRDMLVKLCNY

Chain of L-lactate dehydrogenase (Plasmodium falciparum (isolate CDC / Honduras)) (Q27743 whole entry, looked up): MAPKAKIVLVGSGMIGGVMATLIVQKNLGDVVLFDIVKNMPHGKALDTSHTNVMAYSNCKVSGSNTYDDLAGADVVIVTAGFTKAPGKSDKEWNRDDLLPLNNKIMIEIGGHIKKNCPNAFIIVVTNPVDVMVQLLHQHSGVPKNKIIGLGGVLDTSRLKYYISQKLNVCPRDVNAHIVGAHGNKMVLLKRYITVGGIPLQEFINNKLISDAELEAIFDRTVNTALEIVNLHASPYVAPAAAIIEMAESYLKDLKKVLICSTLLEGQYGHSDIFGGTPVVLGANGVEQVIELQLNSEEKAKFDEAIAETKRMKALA
Chain of Protein kinase 7 (PK7), Plasmodium falciparum 3D7 (PF3D7_0213400) (Q7YTF7 1-343): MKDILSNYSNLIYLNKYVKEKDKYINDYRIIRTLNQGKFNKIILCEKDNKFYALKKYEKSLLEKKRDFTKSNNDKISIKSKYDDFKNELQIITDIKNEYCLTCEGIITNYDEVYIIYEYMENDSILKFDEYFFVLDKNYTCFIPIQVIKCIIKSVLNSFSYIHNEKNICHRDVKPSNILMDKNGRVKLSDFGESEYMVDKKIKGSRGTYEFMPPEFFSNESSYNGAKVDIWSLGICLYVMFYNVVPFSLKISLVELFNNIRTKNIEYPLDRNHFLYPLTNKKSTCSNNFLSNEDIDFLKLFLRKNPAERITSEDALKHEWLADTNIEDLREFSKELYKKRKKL
Chain of Calcium-dependent protein kinase 1 (Plasmodium falciparum (isolate 3D7)) (P62344 whole entry, looked up): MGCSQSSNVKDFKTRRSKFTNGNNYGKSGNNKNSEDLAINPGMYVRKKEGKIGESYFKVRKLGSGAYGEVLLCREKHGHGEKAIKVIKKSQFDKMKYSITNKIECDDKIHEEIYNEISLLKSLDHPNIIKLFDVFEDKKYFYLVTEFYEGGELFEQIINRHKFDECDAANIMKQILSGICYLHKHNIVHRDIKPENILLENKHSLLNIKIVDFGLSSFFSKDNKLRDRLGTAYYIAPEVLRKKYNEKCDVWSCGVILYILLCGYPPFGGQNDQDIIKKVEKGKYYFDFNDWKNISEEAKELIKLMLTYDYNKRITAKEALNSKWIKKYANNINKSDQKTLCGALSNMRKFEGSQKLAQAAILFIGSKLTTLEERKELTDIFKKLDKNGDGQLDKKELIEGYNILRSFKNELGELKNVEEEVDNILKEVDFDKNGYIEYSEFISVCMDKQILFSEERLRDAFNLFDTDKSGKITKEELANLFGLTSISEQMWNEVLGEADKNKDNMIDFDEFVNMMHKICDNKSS
Chain of Plasmodium falciparum protein kinase 6 (PK6, PF3D7_1337100) (Q8IDW1 1-305): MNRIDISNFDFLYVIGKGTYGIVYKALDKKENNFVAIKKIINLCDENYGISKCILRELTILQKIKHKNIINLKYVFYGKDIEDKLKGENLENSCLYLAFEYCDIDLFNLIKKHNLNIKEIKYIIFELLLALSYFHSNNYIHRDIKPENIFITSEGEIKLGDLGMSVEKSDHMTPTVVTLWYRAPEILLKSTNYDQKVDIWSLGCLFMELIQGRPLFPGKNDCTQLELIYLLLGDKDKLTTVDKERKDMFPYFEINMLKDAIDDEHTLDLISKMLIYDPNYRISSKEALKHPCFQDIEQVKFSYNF

CCCNC(=O)c1cncc(-c2ccc(CNCCCc3ccccc3)cc2)c1
active: growth inhibition [4] 101%
inactive: growth inhibition [1] 29% | inhibition [2] -13% | inhibition [3] 0% | outcome [5] | outcome [6] | outcome [7] | outcome [8]

CCc1ccc(NC(=O)c2ccc(CN3CCCN(Cc4cccc(Cl)c4)CC3)cc2)cc1
inactive: growth inhibition [1] 2% | inhibition [3] 5% | outcome [5] | outcome [6] | outcome [7] | outcome [8]
active: inhibition [2] 50% | growth inhibition [4] 84%

CN(C)C(C)(C)CN(Cc1ccc(-c2ccc(C(F)(F)F)cc2)cc1)C(=O)Cn1c(CCc2cccc(F)c2F)nc(=O)c2ccccc21
inactive: inhibition [3] -3% | outcome [5] | outcome [6] | outcome [7] | outcome [8]
active: growth inhibition [1] 67% | inhibition [2] 64% | growth inhibition [4] 95%

CCCNCc1ccc(-c2ccc(CN(CCOC)C(=O)c3ccccc3)cc2)nc1
inactive: growth inhibition [1] 25% | inhibition [2] 16% | inhibition [3] -7% | outcome [5] | outcome [6] | outcome [7] | outcome [8]
active: growth inhibition [4] 94%

CC1CN=C(c2ccc(NC(=O)c3ccc(C(=O)Nc4ccc(C5=NCC(C)N5)cc4)cc3)cc2)N1 (stereo not given)
active: growth inhibition [1] 100% | growth inhibition [4] 99%
inactive: inhibition [2] 15% | inhibition [3] -7% | outcome [5] | outcome [6] | outcome [7] | outcome [8]

CCCc1cc(C)ccc1OCCCON1C(N)=NC(N)=NC1(C)C
active: growth inhibition [1] 97% | inhibition [2] 64% | growth inhibition [4] 97%
inactive: inhibition [3] 2% | outcome [5] | outcome [6] | outcome [7] | outcome [8]

CCc1nnc2sc(-c3cccc(NC(=O)c4ccc(C)c([N+](=O)[O-])c4)c3)nn12
active: growth inhibition [4] 82%
inactive: growth inhibition [1] 46% | inhibition [2] 10% | inhibition [3] 4% | outcome [5] | outcome [6] | outcome [7] | outcome [8]

O=S(=O)(NCCN1CCCC1)c1ccc(-c2cccc(CNC3Cc4ccccc4C3)c2)cc1F
active: growth inhibition [1] 62% | growth inhibition [4] 98%
inactive: inhibition [2] 41% | inhibition [3] -1% | outcome [5] | outcome [6] | outcome [7] | outcome [8]

CN(C)CC1CCCN1Cc1ccccc1-c1cnn(C)c(=O)c1Oc1cccc(C#N)c1 (stereo not given)
active: growth inhibition [4] 92%
inactive: growth inhibition [1] 15% | inhibition [2] 26% | inhibition [3] 4% | outcome [5] | outcome [6] | outcome [7] | outcome [8]

CO/C(=C\C=C\c1cc2cc(Cl)c(Cl)cc2[nH]1)C(=O)NCCCN1CCN(Cc2ccccc2)CC1
active: growth inhibition [1] 65% | growth inhibition [4] 94%
inactive: inhibition [2] 45% | inhibition [3] -2% | outcome [5] | outcome [6] | outcome [7] | outcome [8]

Cc1nc(Nc2cc(Cl)ccc2O)nc(Nc2cc(Cl)ccc2O)c1[N+](=O)[O-]
active: growth inhibition [1] 83% | growth inhibition [4] 98%
inactive: inhibition [2] -4% | inhibition [3] 3% | outcome [5] | outcome [6] | outcome [7] | outcome [8]

CN1C(C)(C)CC(NC(=O)c2ccc(-c3nc4cc(Cl)c(Cl)cc4[nH]3)cc2)CC1(C)C
inactive: inhibition [2] 8% | inhibition [3] 4% | outcome [5] | outcome [6] | outcome [7] | outcome [8]
active: growth inhibition [1] 97% | growth inhibition [4] 98%

O=C(Nc1ccc(OC2CCN(Cc3ccc(F)cc3)CC2)c(Cl)c1)c1ccoc1
active: growth inhibition [1] 90% | growth inhibition [4] 89%
inactive: inhibition [2] -2% | inhibition [3] 2% | outcome [5] | outcome [6] | outcome [7] | outcome [8]

O=C1NC(c2ccccc2)C2(CCN(CC(O)COc3cccc4ncccc34)CC2)O1 (stereo not given)
inactive: inhibition [2] 5% | inhibition [3] -4% | outcome [5] | outcome [6] | outcome [7] | outcome [8]
active: growth inhibition [1] 95% | growth inhibition [4] 92%

Cc1ccc(CON2C(N)=NC(N)=NC2(C)C)c(Cl)c1 (tested in a mixture with another compound)
inactive: inhibition [3] 0% | outcome [5] | outcome [6] | outcome [7] | outcome [8]
active: growth inhibition [1] 96% | inhibition [2] 67% | growth inhibition [4] 91%

COc1ccc(C(c2ccc(N(C)C)cc2)c2ccc(N(C)C)cc2)cc1
active: growth inhibition [1] 99% | inhibition [2] 72% | growth inhibition [4] 101%
inactive: inhibition [3] 1% | outcome [5] | outcome [6] | outcome [7] | outcome [8]

COc1ccc(C(C)Nc2nc(N)c3cc(OC)c(OC)cc3n2)cc1 (stereo not given)
active: growth inhibition [4] 101%
inactive: growth inhibition [1] 28% | inhibition [2] 23% | inhibition [3] -2% | outcome [5] | outcome [6] | outcome [7] | outcome [8]

COc1cc(NC2=C(c3ccccc3)C(=O)c3ccccc32)ccn1
inactive: inhibition [2] 7% | inhibition [3] 4% | outcome [5] | outcome [6] | outcome [7] | outcome [8]
active: growth inhibition [1] 96% | growth inhibition [4] 96%

COc1ccc2nccc(NC(=O)N3CCC(NCc4cc5c(F)ccc(F)c5[nH]4)CC3)c2n1
inactive: growth inhibition [1] 40% | inhibition [2] 6% | inhibition [3] -2% | outcome [5] | outcome [6] | outcome [7] | outcome [8]
active: growth inhibition [4] 99%

CCCCCCCC1CCN(C[C@H](O)c2ccnc3ccc(OC)cc23)CC1
inactive: inhibition [2] 23% | inhibition [3] 3% | outcome [5] | outcome [6] | outcome [7] | outcome [8]
active: growth inhibition [1] 81% | growth inhibition [4] 94%

O=C(NCc1cccc(Br)c1)c1ccc(CNC2CCN(Cc3ccccc3)CC2)cc1
inactive: growth inhibition [1] 49% | inhibition [2] 3% | inhibition [3] 4% | outcome [5] | outcome [6] | outcome [7] | outcome [8]
active: growth inhibition [4] 100%

CC(C)CNCc1ccc(-c2cccc(CN(CCN(C)C)C(=O)NCCc3ccccc3)c2)cc1
inactive: growth inhibition [1] 37% | inhibition [2] 33% | inhibition [3] -6% | outcome [5] | outcome [6] | outcome [7] | outcome [8]
active: growth inhibition [4] 91%

O=C(/C=C/c1cccc(Br)c1)NCCCCCN1CCC(c2c[nH]c3ccccc23)CC1
active: growth inhibition [4] 100%
inactive: growth inhibition [1] 15% | inhibition [2] 38% | inhibition [3] 0% | outcome [5] | outcome [6] | outcome [7] | outcome [8]

CCCCC(=O)N(CCOC)Cc1ccc(-c2ccc(CNCCC)cn2)cc1
active: growth inhibition [1] 68% | growth inhibition [4] 99%
inactive: inhibition [2] 30% | inhibition [3] -3% | outcome [5] | outcome [6] | outcome [7] | outcome [8]

COc1c(C2CCN(CCCCNC(=O)c3ccc(C)c(-c4ccc(C(F)(F)F)cc4)c3)CC2)ccc2c1CCCC2
inactive: inhibition [3] -5% | outcome [5] | outcome [6] | outcome [7] | outcome [8]
active: growth inhibition [1] 79% | inhibition [2] 76% | growth inhibition [4] 86%

CCOC(=O)c1ccc(N2CCN(c3cc(C)ccc3C)CC2)c(NC(=O)Nc2ccc(Cl)c(Cl)c2)c1
active: growth inhibition [4] 100%
inactive: growth inhibition [1] 42% | inhibition [2] 7% | inhibition [3] -2% | outcome [5] | outcome [6] | outcome [7] | outcome [8]

N#Cc1ccc2c(c1)CCN(CCC1CCC(NC(=O)/C=C/c3ccc(Cl)c(Cl)c3)CC1)CC2 (stereo not given)
inactive: inhibition [2] 31% | inhibition [3] -11% | outcome [5] | outcome [6] | outcome [7] | outcome [8]
active: growth inhibition [1] 51% | growth inhibition [4] 100%

Oc1ccc(CCNc2nc(NCCCOc3ccccc3-c3ccncc3)nc(N3CCNCC3)n2)cc1
active: growth inhibition [4] 96%
inactive: growth inhibition [1] -3% | inhibition [2] 8% | inhibition [3] 1% | outcome [5] | outcome [6] | outcome [7] | outcome [8]

CN(C)CCNC(=O)c1ccc(-c2cnc3ccc(NCc4ccc(Cl)c(Cl)c4)nn23)cc1
active: growth inhibition [1] 98% | inhibition [2] 60% | growth inhibition [4] 98%
inactive: inhibition [3] -5% | outcome [5] | outcome [6] | outcome [7] | outcome [8]

CCN(CCCN1CCCCC1)c1cc(C)nc(Nc2ccc(C(F)(F)F)cc2)n1
active: growth inhibition [1] 99% | growth inhibition [4] 102%
inactive: inhibition [2] 26% | inhibition [3] -3% | outcome [5] | outcome [6] | outcome [7] | outcome [8]

CCSc1ccc(C)cc1CON1C(N)=NC(N)=NC1(C)C
active: growth inhibition [1] 96% | inhibition [2] 66% | growth inhibition [4] 94%
inactive: inhibition [3] 0% | outcome [5] | outcome [6] | outcome [7] | outcome [8]

CC(=O)NCCCCC1NC2(C(=O)N(Cc3ccc(C(C)(C)C)cc3)c3ccccc32)C2C(=O)N(C3CCCCC3)C(=O)C12 (stereo not given)
inactive: inhibition [2] -2% | inhibition [3] -3% | outcome [5] | outcome [6] | outcome [7] | outcome [8]
active: growth inhibition [1] 71% | growth inhibition [4] 91%

CC(=O)c1cccc(NC(=O)N2CCCN(CCCCCNC(=O)/C=C/c3ccc(Cl)c(Cl)c3)CC2)c1
active: growth inhibition [4] 93%
inactive: growth inhibition [1] 0% | inhibition [2] 13% | inhibition [3] -5% | outcome [5] | outcome [6] | outcome [7] | outcome [8]

CCN(CC)c1nc(-c2ccccc2)cc(-c2ccccc2)c1C#N
active: growth inhibition [1] 66% | growth inhibition [4] 100%
inactive: inhibition [2] -7% | inhibition [3] 2% | outcome [5] | outcome [6] | outcome [7] | outcome [8]

COc1ccc(-c2ccc(CNCc3ccc(F)cc3)cc2)cc1S(=O)(=O)NCCN1CCCC1
inactive: growth inhibition [1] 33% | inhibition [2] 24% | inhibition [3] 3% | outcome [5] | outcome [6] | outcome [7] | outcome [8]
active: growth inhibition [4] 98%

CC(CN1CCN(C)CC1)C(=O)Nc1ccc(-c2cccc(-c3nc4ccc(F)cc4[nH]3)c2)cc1 (stereo not given)
inactive: inhibition [2] 8% | inhibition [3] 0% | outcome [5] | outcome [6] | outcome [7] | outcome [8]
active: growth inhibition [1] 99% | growth inhibition [4] 100%

CC(C)(C)OC(=O)Cn1cnc2cc(NC(=O)c3cc([N+](=O)[O-])cc([N+](=O)[O-])c3)ccc21
inactive: inhibition [2] 11% | inhibition [3] 5% | outcome [5] | outcome [6] | outcome [7] | outcome [8]
active: growth inhibition [1] 97% | growth inhibition [4] 100%

O=C(N[C@@H](Cc1ccccc1)C(=O)NCCN1CCOCC1)c1ccc(O)c(-c2ccc(Cl)c(Cl)c2)c1
inactive: growth inhibition [1] 31% | inhibition [2] -4% | inhibition [3] 5% | outcome [5] | outcome [6] | outcome [7] | outcome [8]
active: growth inhibition [4] 97%

Cc1ccc(O)c(C(=O)c2cnc3c(c2)c(-c2ccc(F)cc2)c(C#N)c(=O)n3C)c1
inactive: inhibition [2] 17% | inhibition [3] 2% | outcome [5] | outcome [6] | outcome [7] | outcome [8]
active: growth inhibition [1] 56% | growth inhibition [4] 93%

O=C(NC1CCN(CCCOc2ccnc3cc(Cl)ccc23)C1)c1ccc(Br)cc1 (stereo not given)
inactive: inhibition [2] 21% | inhibition [3] 2% | outcome [5] | outcome [6] | outcome [7] | outcome [8]
active: growth inhibition [1] 87% | growth inhibition [4] 86%
